# “And” between values parts separate entries of the source, which are not always exact repeats. Identical values can stand only once. Inconclusive results are not listed. Where a call stands in place of a potency, no number is given. The source holds several records for some structures; these can differ, active in one and inactive in another. The source made the active and inactive calls. Calls follow the shape of the dose curve; as a rule, active = well fitted curve in the direction sought with a large enough effect in the repeat runs; inconclusive = weak or mixed curves; inactive = no such curve, though single readings can be large; an effect the other way counts as inactive or inconclusive.
# Columns and labels:
# [1] = qHTS RealTime-Glo MT Cell Viability Assay in HepG2 cells - 40 hour (AID 1224870); also: nearly all actives have a fitted effect of over 50% in size
# How it was run: (§1)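 HepG2 cells mixed with RealTime-Glo MT reagents (NanoLuc plus cell-permeant prosubstrate) were seeded at 600 cells/well, incubated 5 h at 37 C/5% CO2, then pinned with compounds in DMSO; nonlytic luminescence tracked viability during 40 h treatment.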
# [2] = A CellTox Green Cytotoxicity Assay to monitor cytotoxicity in HEK293 cells - 40 hour (AID 1224871); also: nearly all actives have a fitted effect of over 45% in size; also: potency is read from the fitted curve at half-maximal effect
# How it was run: (§2)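 Cells (HEK293, 600/well) and dye reagent are dispensed together. After 5 h at 37 C, 23 nL compound is pinned in. Plates stay at 37 C for 40 h with fluorescence read at 0h, 8h, 16h, 24h, 32h and 40h.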
# [3] = qHTS RealTime-Glo MT Cell Viability Assay in HEK293 cells - 16 hour (AID 1224872); also: nearly all actives have a fitted effect of over 50% in size; also: potency is read from the fitted curve at half-maximal effect
# How it was run: (§3)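 HEK293 cells were seeded at 600 cells/well together with NanoLuc luciferase and cell-permeant prosubstrate, preincubated 5 h at 37 C/5% CO2, then given compound in DMSO by pintool. Luminescence from viable-cell prosubstrate reduction was read repeatedly over 40 h.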
# [4] = qHTS RealTime-Glo MT Cell Viability Assay in HepG2 cells - 8 hour (AID 1224873); also: nearly all actives have a fitted effect of over 55% in size
# How it was run: as §1
# [5] = qHTS RealTime-Glo MT Cell Viability Assay in HEK293 cells - 40 hour (AID 1224874); conditions: RealTime-Glo luminescence; max response: stronger effect = lower value; also: nearly all actives have a fitted effect of over 50% in size; also: potency is read from the fitted curve at half-maximal effect
# How it was run: (§4)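 Real-time viability in HEK293: signal arises when living cells convert a prosubstrate for NanoLuc in the medium, so luminescence tracks viable cell number. Compound (23 nL, DMSO) added 5 h post-seeding; kinetic reads at 0–40 h, 37 C.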
# [6] = A CellTox Green Cytotoxicity Assay to monitor cytotoxicity in HepG2 cells - 16 hour (AID 1224876); also: nearly all actives have a fitted effect of over 45% in size; also: potency is read from the fitted curve at half-maximal effect
# How it was run: (§5)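 Cells and non-lytic dye reagent are dispensed together (600 HepG2 cells/well) and incubated 5 h before DMSO compound transfer. Kinetic fluorescence is then recorded in the same wells during 40 h at 37 C.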
# [7] = qHTS RealTime-Glo MT Cell Viability Assay in HepG2 cells - 32 hour (AID 1224877); also: nearly all actives have a fitted effect of over 55% in size
# How it was run: (§6)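 HepG2 cells were seeded at 600 cells/well together with NanoLuc luciferase and a cell-permeant prosubstrate, preincubated 5 h at 37 C/5% CO2, then pin-dosed with compounds in DMSO. Nonlytic luminescence from viable cells was read at each time point.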
# [8] = A CellTox Green Cytotoxicity Assay to monitor cytotoxicity in HepG2 cells - 24 hour (AID 1224878); also: nearly all actives have a fitted effect of over 45% in size; also: potency is read from the fitted curve at half-maximal effect
# How it was run: as §5
# [9] = A CellTox Green Cytotoxicity Assay to monitor cytotoxicity in HepG2 cells - 40 hour (AID 1224879); also: nearly all actives have a fitted effect of over 40% in size; also: potency is read from the fitted curve at half-maximal effect
# How it was run: as §5
# [10] = qHTS RealTime-Glo MT Cell Viability Assay in HEK293 cells - 0 hour (AID 1224880); also: top concentration of the series differs between compounds; nearly all actives have a fitted effect of over 45% in size
# How it was run: as §4
# [11] = A CellTox Green Cytotoxicity Assay to monitor cytotoxicity in HepG2 cells - 0 hour (AID 1224882); also: nearly all actives have a fitted effect of over 35% in size; also: potency is read from the fitted curve at half-maximal effect
# How it was run: as §5
# [12] = A CellTox Green Cytotoxicity Assay to monitor cytotoxicity in HepG2 cells - 32 hour (AID 1224883); also: nearly all actives have a fitted effect of over 50% in size; also: potency is read from the fitted curve at half-maximal effect
# How it was run: as §5
# [13] = A CellTox Green Cytotoxicity Assay to monitor cytotoxicity in HEK293 cells - 8 hour (AID 1224884); also: nearly all actives have a fitted effect of over 35% in size; also: potency is read from the fitted curve at half-maximal effect
# How it was run: as §2
# [14] = qHTS RealTime-Glo MT Cell Viability Assay in HepG2 cells - 16 hour (AID 1224885); also: nearly all actives have a fitted effect of over 50% in size
# How it was run: as §6
# [15] = qHTS RealTime-Glo MT Cell Viability Assay in HEK293 cells - 24 hour (AID 1224886); also: nearly all actives have a fitted effect of over 50% in size; also: potency is read from the fitted curve at half-maximal effect
# How it was run: as §3
# [16] = qHTS RealTime-Glo MT Cell Viability Assay in HEK293 cells - 8 hour (AID 1224887); also: nearly all actives have a fitted effect of over 50% in size; also: potency is read from the fitted curve at half-maximal effect
# How it was run: as §4
# [17] = qHTS RealTime-Glo MT Cell Viability Assay in HepG2 cells - 0 hour (AID 1224889); also: nearly all actives have a fitted effect of over 50% in size
# How it was run: as §6
# [18] = A CellTox Green Cytotoxicity Assay to monitor cytotoxicity in HEK293 cells - 24 hour (AID 1224875)
# How it was run: as §2
# [19] = A CellTox Green Cytotoxicity Assay to monitor cytotoxicity in HEK293 cells - 32 hour (AID 1224881); also: nearly all actives have a fitted effect of over 40% in size
# How it was run: as §2
# [20] = A CellTox Green Cytotoxicity Assay to monitor cytotoxicity in HEK293 cells - 16 hour (AID 1224888); also: nearly all actives have a fitted effect of over 35% in size
# How it was run: as §2
compound,measurement,setting,value
C=C(C)C(=O)OCC(CC)(COC(=O)C(=C)C)COC(=O)C(=C)C,Potency,[1],inactive
same,Potency,[2],inactive and 42.9 µM (active)
same,Potency,[3],inactive
same,Potency,[4],inactive
same,max response,[5],2.46% (inactive) and 6.81% (inactive)
same,Potency,[6],inactive and 42.9 µM (active)
same,Potency,[7],inactive
same,Potency,[8],inactive and 38.2 µM (active)
same,Potency,[9],inactive and 42.9 µM (active)
same,Potency,[10],inactive
same,Potency,[11],inactive and 42.9 µM (active)
same,Potency,[12],inactive and 42.9 µM (active)
same,Potency,[13],inactive and 24.1 µM (active)
same,Potency,[14],inactive
same,Potency,[15],inactive
same,Potency,[16],inactive
same,Potency,[17],inactive
CC1=C(/C=C/C(C)=C/C=C/C(C)=C/CO)C(C)(C)CCC1,Potency,[1],inactive
same,Potency,[3],inactive
same,Potency,[4],inactive
same,max response,[5],-27.5% (inactive) and -20.7% (inactive)
same,Potency,[18],inactive
same,Potency,[6],inactive
same,Potency,[7],inactive
same,Potency,[8],inactive
same,Potency,[9],inactive
same,Potency,[10],inactive
same,Potency,[19],inactive
same,Potency,[11],inactive
same,Potency,[12],inactive
same,Potency,[13],inactive
same,Potency,[14],inactive
same,Potency,[15],inactive
same,Potency,[16],inactive
same,Potency,[20],inactive
same,Potency,[17],inactive
CC1Cc2ccccc2N1NC(=O)c1ccc(Cl)c(S(N)(=O)=O)c1 (configuration not stated),Potency,[1],inactive
same,Potency,[2],inactive
same,Potency,[3],inactive
same,Potency,[4],inactive
same,max response,[5],3.11% (inactive) and -9.79% (inactive)
same,Potency,[6],inactive
same,Potency,[7],inactive
same,Potency,[8],inactive
same,Potency,[9],inactive
same,Potency,[10],inactive
same,Potency,[19],inactive
same,Potency,[11],inactive
same,Potency,[12],inactive
same,Potency,[13],inactive
same,Potency,[14],inactive
same,Potency,[15],inactive
same,Potency,[16],inactive
same,Potency,[20],inactive
same,Potency,[17],inactive
NC(=O)NNc1ccccc1,Potency,[1],inactive
same,Potency,[2],inactive
same,Potency,[3],inactive
same,Potency,[4],inactive
same,max response,[5],15.8% (inactive) and 8.69% (inactive)
same,Potency,[6],inactive
same,Potency,[7],inactive
same,Potency,[8],inactive
same,Potency,[9],inactive
same,Potency,[10],inactive
same,Potency,[11],inactive
same,Potency,[12],inactive
same,Potency,[13],inactive
same,Potency,[14],inactive
same,Potency,[15],inactive
same,Potency,[16],inactive
same,Potency,[20],inactive
same,Potency,[17],inactive
Clc1ccc(Cl)c(Cl)c1Cl,Potency,[1],inactive
same,Potency,[2],inactive
same,Potency,[3],inactive
same,Potency,[4],inactive
same,max response,[5],0.667% (inactive) and -4.21% (inactive)
same,Potency,[6],inactive
same,Potency,[7],inactive
same,Potency,[8],inactive
same,Potency,[9],inactive
same,Potency,[10],inactive
same,Potency,[19],inactive
same,Potency,[11],inactive
same,Potency,[12],inactive
same,Potency,[13],inactive
same,Potency,[14],inactive
same,Potency,[15],inactive
same,Potency,[16],inactive
same,Potency,[20],inactive
same,Potency,[17],inactive
CN(C)c1ccc(C(=N)c2ccc(N(C)C)cc2)cc1,Potency,[3],5.43 µM (active)
same,Potency,[5],2.42 µM (active) and 2.97 µM (active)
same,Potency,[18],inactive
same,Potency,[6],inactive
same,Potency,[8],inactive
same,Potency,[9],4.31 µM (active) and 18.8 µM (active)
same,Potency,[10],inactive
same,Potency,[11],inactive
same,Potency,[12],4.84 µM (active) and 18.8 µM (active)
same,Potency,[13],inactive
same,Potency,[15],3.42 µM (active) and 4.2 µM (active)
same,Potency,[16],inactive
same,Potency,[20],inactive
same,Potency,[17],inactive
COC(=O)Nc1nc2ccc(Sc3ccccc3)cc2[nH]1,Potency,[1],inactive
same,Potency,[2],21.3 µM (active)
same,Potency,[3],1.38 µM (active) and 1.9 µM (active)
same,Potency,[4],inactive
same,Potency,[5],616 nM (active) and 848 nM (active)
same,Potency,[6],inactive
same,Potency,[7],inactive
same,Potency,[8],inactive and 10.7 µM (active)
same,Potency,[9],1.55 µM (active) and 848 nM (active)
same,Potency,[10],inactive
same,Potency,[11],inactive
same,Potency,[12],2.19 µM (active) and 952 nM (active)
same,Potency,[13],inactive
same,Potency,[14],inactive
same,Potency,[15],871 nM (active) and 952 nM (active)
same,Potency,[16],1.74 µM (active) and 2.13 µM (active)
same,Potency,[20],inactive
same,Potency,[17],inactive
CC(C)(C)C(=O)C1C(=O)c2ccccc2C1=O,Potency,[1],inactive
same,Potency,[2],inactive
same,Potency,[3],inactive
same,Potency,[4],inactive
same,max response,[5],-29.9% (inactive) and -11.1% (inactive)
same,Potency,[6],inactive
same,Potency,[7],inactive
same,Potency,[8],inactive
same,Potency,[9],54.4 µM (active) and inactive
same,Potency,[10],inactive
same,Potency,[19],inactive
same,Potency,[11],inactive
same,Potency,[12],54.4 µM (active) and inactive
same,Potency,[13],inactive
same,Potency,[14],inactive
same,Potency,[15],inactive
same,Potency,[16],inactive
same,Potency,[20],inactive
same,Potency,[17],inactive
Nc1c(S(=O)(=O)O)cc(Br)c2c1C(=O)c1ccccc1C2=O,Potency,[1],inactive
same,Potency,[2],inactive
same,Potency,[3],inactive
same,Potency,[4],inactive
same,max response,[5],0.275% (inactive) and -15.6% (inactive)
same,Potency,[6],inactive
same,Potency,[7],inactive
same,Potency,[8],inactive
same,Potency,[9],inactive
same,Potency,[10],inactive
same,Potency,[19],inactive
same,Potency,[11],inactive
same,Potency,[12],inactive
same,Potency,[13],inactive
same,Potency,[14],inactive
same,Potency,[15],inactive
same,Potency,[16],inactive
same,Potency,[20],inactive
same,Potency,[17],inactive
Oc1c(Cl)cc(Cl)c(Cl)c1Cl,Potency,[1],inactive
same,Potency,[2],inactive
same,Potency,[4],inactive
same,Potency,[18],inactive
same,Potency,[6],inactive
same,Potency,[7],inactive
same,Potency,[8],inactive
same,Potency,[9],inactive
same,Potency,[10],inactive
same,Potency,[19],inactive
same,Potency,[11],inactive
same,Potency,[12],inactive
same,Potency,[13],inactive
same,Potency,[14],inactive
same,Potency,[20],inactive
same,Potency,[17],inactive
CCCCCCCCCCCCOCC1CO1 (configuration not stated),Potency,[1],inactive
same,Potency,[2],inactive
same,Potency,[3],inactive
same,Potency,[4],inactive
same,max response,[5],-10.9% (inactive) and -25.4% (inactive)
same,Potency,[6],inactive
same,Potency,[7],inactive
same,Potency,[8],inactive
same,Potency,[9],inactive
same,Potency,[10],inactive
same,Potency,[19],inactive
same,Potency,[11],inactive
same,Potency,[12],inactive
same,Potency,[13],inactive
same,Potency,[14],inactive
same,Potency,[15],inactive
same,Potency,[16],inactive
same,Potency,[20],inactive
same,Potency,[17],inactive

# From PubChem BioAssay (Tox21)
